Activity calls are given as the source filed them. How the source made its calls: active means hit-call score of the fitted dose curve at least 0.9, where 1 is the maximum; inactive means score below 0.9.
Read-out: Interleukin-8 (IL8), CXCL8 (gene 3576)
Experiment: BSK_LPS_IL8: BioMAP Diversity Plus: LPS Assay for Interleukin-8 (IL8) Biomarker Activity (AID 2283078)
Conditions: primary human HUVEC with PBMC; actives raise or lower the signal
Outline: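 Human umbilical vein endothelial cells co-cultured with PBMC, LPS-stimulated, exposed to compound for 24 h. IL-8 quantified by ELISA; fitted in both directions against DMSO, with SRB total-protein staining of parallel cultures for cytotoxicity.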

SMILES | outcome | AC50
CCOP(=S)(OCC)Oc1nc(Cl)c(Cl)cc1Cl | inactive | 
CCOP(=S)(OCC)SCSP(=S)(OCC)OCC | inactive | 
CCOP(=S)(OCC)SCCS(=O)(=O)CC | inactive | 
CCOP(=S)(OCC)Oc1ccc(S(C)=O)cc1 (configuration not stated) | inactive | 
COC[C@H](C)N(C(=O)CCl)c1c(C)csc1C | inactive | 
ClC(Cl)=C(Cl)C(Cl)=C(Cl)Cl | inactive | 
COC(=O)Cc1ccccc1 | inactive | 
O=[N+]([O-])c1ccc(O)c([N+](=O)[O-])c1 | inactive | 
Nc1ncc([N+](=O)[O-])s1 | inactive | 
NC(=S)Nc1ccccc1 | inactive | 
CCC(C)(C)c1ccc(O)c(C(C)(C)CC)c1 |  | 28.1 µM (active)
O=C(O)CCC(F)(C(F)(F)F)C(F)(F)F | inactive | 
CCCCC(CC)CO[N+](=O)[O-] (configuration not stated) | inactive | 

Read-out: not listed separately
Experiment: BSK_LPS_SRB: Viability Assessment in the BioMAP Diversity Plus: LPS Assay (AID 2283079);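 further: total protein by sulforhodamine B absorbance as a cytotoxicity measure; measured one day after compound addition; fitted in both directions against DMSO so loss or gain of signal counts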
Conditions: primary human HUVEC with PBMC
Outline: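 Co-culture of human umbilical vein endothelial cells and PBMC, read 24 h after dosing. Total protein by 0.1% SRB staining after 10% TCA fixation, absorbance at 560 nm; bidirectional fit against DMSO.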

SMILES | outcome | AC50
O=C(O)C(Cl)(Cl)Cl | inactive | 
Oc1cccc2cccnc12 | inactive | 
CC(=O)OC(c1ccccc1)C(Cl)(Cl)Cl (configuration not stated) | inactive | 
C[C@]12CCC(=O)C[C@@H]1CC[C@@H]1[C@@H]2CC[C@]2(C)[C@@H](O)CC[C@@H]12 |  | 19.8 µM (active)
COP(=S)(OC)Oc1ccc(Sc2ccc(OP(=S)(OC)OC)cc2)cc1 |  | 13.7 µM (active)
C(=NC1CCCCC1)=NC1CCCCC1 |  | 32.8 µM (active)
COc1cc(OC)nc(NC(=O)NS(=O)(=O)c2ncccc2C(=O)N(C)C)n1 | inactive | 
CC12CC1(C)C(=O)N(c1cc(Cl)cc(Cl)c1)C2=O (configuration not stated) | inactive | 
COC(=O)c1sccc1S(=O)(=O)NC(=O)Nc1nc(C)nc(OC)n1 | inactive | 
C=C(C)C(=O)[O][Sn]([CH2]CCC)([CH2]CCC)[CH2]CCC |  | 0.148 µM (active)
CC(C)(C)c1cc(O)ccc1O |  | 28.5 µM (active)
CC(C)(c1ccccc1)c1ccc(O)c(C(C)(C)c2ccccc2)c1 |  | 12.7 µM (active)
CCCCCCCCc1ccc(O)cc1 |  | 34.1 µM (active)
O=C(Nc1ccc2[nH]ccc2c1)c1cc2cc(F)ccc2n1Cc1cccc(F)c1 |  | 13.2 µM (active)
O=C(OC1CCCCC1)c1ccccc1C(=O)OC1CCCCC1 |  | 20.9 µM (active)
C=CC(=O)OCCCCCC(C)C | inactive | 
CC(C)(C)CC(C)(C)c1ccc(O)cc1 |  | 12.9 µM (active)

SMILES | outcome | AC50
CCNc1nc(NC(C)(C)C)nc(SC)n1 | inactive | 
CC(=O)[O][Hg][c]1ccccc1 |  | 1.09 µM (active)
Nc1cccc2ccccc12 | inactive | 
ClCC(Cl)CCl | inactive | 
CCOP(=S)(OCC)Oc1nc(Cl)c(Cl)cc1Cl | inactive | 
CCOP(=S)(OCC)SCSP(=S)(OCC)OCC | inactive | 
CCOP(=S)(OCC)SCCS(=O)(=O)CC | inactive | 
CCOP(=S)(OCC)Oc1ccc(S(C)=O)cc1 (configuration not stated) | inactive | 
COC[C@H](C)N(C(=O)CCl)c1c(C)csc1C | inactive | 
ClC(Cl)=C(Cl)C(Cl)=C(Cl)Cl |  | 3.97 µM (active)
COC(=O)Cc1ccccc1 | inactive | 
O=[N+]([O-])c1ccc(O)c([N+](=O)[O-])c1 | inactive | 
Nc1ncc([N+](=O)[O-])s1 | inactive | 
NC(=S)Nc1ccccc1 | inactive | 
CCC(C)(C)c1ccc(O)c(C(C)(C)CC)c1 |  | 15 µM (active)
O=C(O)CCC(F)(C(F)(F)F)C(F)(F)F | inactive | 
CCCCC(CC)CO[N+](=O)[O-] (configuration not stated) | inactive | 
